Experiment [1] concerns Vero E6 infected with SARS-CoV-2. Kind of experiment: morphology score (similarity to uninfected cells); higher = more like uninfected cells. As to conditions: 24 h.
The test system is the same in experiment [2]. Kind of experiment: SARS-CoV-2 infection rate relative to infected DMSO; higher = more infection, active = 60 or less. As to conditions: 24 h.

This note sets out measurements from the supplement of paper PMC13380429.

`Cc1cc(C(=CNc2ccc(Cl)cc2)C(=O)Nc2ccc(Cl)cc2)on1` (10 µM) had a morphology score in experiment [1] of 0.005. For the same compound, the SARS-CoV-2 infection rate in experiment [2] is 103% (inactive).

Regarding `O=C(O)CCn1c2c(c3ccccc31)C[C@H](NS(=O)(=O)c1ccc(F)cc1)CC2` [ramatroban] (10 µM), the morphology score in experiment [1] was -0.0055. Also, the SARS-CoV-2 infection rate in experiment [2] is 102% (inactive).

Take `COc1ccc2c(c1OC)C(=O)O[C@@H]2[C@H]1c2cc3c(cc2CCN1C)OCO3` [hydrastine-(1R,9S)] (10 µM): the morphology score in experiment [1] is -0.0178. The SARS-CoV-2 infection rate in experiment [2] is 108% (inactive).

Consider `CC(C)Oc1cccc(CC(=O)N2CCC[C@](CC[N+]34CCC(c5ccccc5)(CC3)CC4)(c3ccc(Cl)c(Cl)c3)C2)c1` (10 µM), for which, in experiment [1], the morphology score is 0.0196. In addition, the SARS-CoV-2 infection rate in experiment [2] is 110% (inactive).

For the compound `CC[C@@H]1C(=O)OC[C@@H]1Cc1cncn1C` [pilocarpine] (10 µM), the morphology score in experiment [1] was -0.105. Besides, in experiment [2], the SARS-CoV-2 infection rate was 110% (inactive).

Compound `COc1ccc(CC(C)NCC(O)c2ccc(O)c(NC=O)c2)cc1` (stereo not given) [formoterol] (10 µM) had a morphology score in experiment [1] of 0.0444. Also, the SARS-CoV-2 infection rate in experiment [2] is 100% (inactive).

Take `Cc1csc(-c2nnc(Nc3ccc(Oc4ncccc4-c4ccnc(N)n4)cc3)c3ccccc23)c1` (0.833333 µM): the morphology score in experiment [1] turned out to be 0.202. Besides, in experiment [2], the SARS-CoV-2 infection rate is 19.5% (active).

`O=[N+]([O-])c1ccc(O)c([N+](=O)[O-])c1` [2,4-dinitrophenol] (10 µM) showed a morphology score in experiment [1] of 0.0596. Further, the SARS-CoV-2 infection rate in experiment [2] is 97.5% (inactive).

With `COc1cc(C#N)ccc1S(=O)(=O)Nc1ccc2c(c1)cc(C)c(=O)n2C` (10 µM), in experiment [1], the morphology score turned out to be 0.0143. In addition, the SARS-CoV-2 infection rate in experiment [2] is 102% (inactive).

In experiment [1], `CCCC(CCC)C(=O)Nc1ccn([C@@H]2O[C@H](CO)[C@@H](O)C2(F)F)c(=O)n1` (0.833333 µM) yielded a morphology score of 0.0484. Besides, in experiment [2], the SARS-CoV-2 infection rate was 100% (inactive).
